In the library only some 21% were active in any assay of this set; here they are far more common.
Cycloheximide cs – counter-screen for Shiga toxin inhibitors: cycloheximide protein synthesis inhibition; AID 2314; cell reporter, cycloheximide protein synthesis inhibition counterscreen; max response, %; 300,000 compounds, 12% hits; in the data active = max response mostly above about 13%, no sharp cut-off; inactive = mostly below about 14%; also: read at 38.3 µM for the half of the compounds with a filed dose
Shiga toxin inh – blocks Shiga toxin action in Vero cells; 290,000 compounds, 9.2% hits; inhibition, % at 38.7 µM; Vero cells, Shiga toxin protein synthesis inhibition reporter; AID 2315; in the data active = inhibition mostly above about 28%, no sharp cut-off; inactive = mostly below about 43%
Pf growth 96h – P. falciparum growth inhibition at 96 hours | AID 504834 | P. falciparum luciferase reporter growth, 96 h | Potency, µM (titrated, usually from 28.7 µM), hits mostly inhibitors | 320,000 compounds, 6.9% hits
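Plates of compound plus infected erythrocytes (2% hematocrit, 0.05% parasitemia final) incubate 96 hours, 37 C, 5% CO2. Detection reagent added; reduced luminescence from the parasites' luciferase reporter flags inhibition.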
Pf growth 48h – inhibits P. falciparum growth in the first generation, 48 h. P. falciparum luciferase growth in erythrocytes, 48 h. Potency, µM (titrated, usually from 28.7 µM), actives largely listed as inhibitors. 310,000 compounds, 5.9% hits. AID 504832
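Read-out is firefly luciferase luminescence from an integrated reporter in P. falciparum, so falling signal marks reduced parasite growth. Infected erythrocytes were at 2% hematocrit and 0.1% parasitemia (final) in Albumax-supplemented RPMI 1640.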
A number is an active result; – = inactive; ? = inconclusive; · = no result given; [ ] = remark or other dose. Unless noted, calls follow the shape of the dose curve; as a rule, active = well fitted inhibition curve with a large enough effect; inconclusive = small, poorly fitted or top-dose-only effect, or another doubt; inactive = no such curve, though single readings can be large or run the other way.

SMILES | Cycloheximide cs | Shiga toxin inh | Pf growth 96h | Pf growth 48h
COc1ccc(C(=O)N/C(=C\c2cn(C)c3ccccc23)C(=O)NCCCN2CCOCC2)cc1 | – | – | ? | ?
CCNC(=S)N/N=C/c1ccc(OCCOc2ccccc2C)cc1 | – | – | – | –
Fc1ccccc1CN1CCCN(C(=S)Nc2cccc(Cl)c2)C1 | – | – | – | 9.3µM
O=C(Nc1cc([N+](=O)[O-])ccc1O)c1cccc([N+](=O)[O-])c1 | – | · | – | –
O=c1[nH]c(=O)n(Cc2ccccc2)c2nc(-c3ccco3)cc(C(F)(F)F)c12 | – | – | 5.9µM | ?
CCCCn1nnc(NC(=S)NC(=O)c2ccc(OCC)c([N+](=O)[O-])c2)n1 | – | – | – | –
Cc1ccc(C(=O)OCC(=O)N(C)C2CCS(=O)(=O)C2)cc1S(=O)(=O)N1CCCCC1 (configuration not stated) | · | · | – | –
Cn1cccc1/C=C(/C#N)C(N)=S | – | – | – | –
COc1ccc(NC(=O)Nc2cccc(F)c2)c(OC)c1 | 16.6 | – | – | –[5.75 µM]
COc1ccc(-c2csc(C3=C(O)CN(C(C)C)C3=N)n2)cc1OC | – | – | ? | 10µM
COc1ccccc1CC(=O)N1CCN(c2ccccn2)CC1 | – | – | ? | –
Cc1ccc(S(=O)(=O)Cn2nnnc2C(CC(C)C)N2CCN(C)CC2)cc1 (configuration not stated) | – | – | – | ?
Clc1cccc(-c2cc3nc4c(c(N5CCN(c6cnccn6)CC5)n3n2)CCCC4)c1 | 38 | 37 | – | 2.1µM
CC(=O)Nc1ccc(OCC(O)Cn2c3ccccc3c3ccccc32)c(C)c1 (configuration not stated) | – | – | 10µM | ?
COC(=O)c1ccc(SCC(=O)NCc2ccccc2)c([N+](=O)[O-])c1 | – | – | 2.6µM | ·
NC(=O)c1ccc(SCC(=O)OCC(=O)NCc2cccs2)c([N+](=O)[O-])c1 | · | · | – | –
CCN(CC)CCCNCC(=O)Nc1ccc2c(c1)CCC2 | – | – | – | ?
O=C(Nc1nc(COc2ccccc2)cs1)C1CCC1 | 37 | 89 | – | –
COc1cccc(NC(=O)CCN2C(=O)C3CC=CCC3C2=O)c1 (configuration not stated) | 49 | 73 | ? | –
CC(=O)NC12CC3CC(C1)CC(C(=O)Nc1nc4ccc(F)cc4s1)(C3)C2 | 45 | 71 | – | –
Cn1cc(/C=C(\NC(=O)c2ccccc2Cl)C(=O)NCCCn2ccnc2)c2ccccc21 | – | – | ? | ?
CC1CCCN(CC(=O)Nc2cc(S(=O)(=O)N3CCOCC3)ccc2N2CCCC2)C1 (configuration not stated) | · | · | ? | –
OC[C@H]1OC(O)[C@H](O)[C@@H](O)[C@@H]1O (some centres not stated) | – | – | · | ·
O=C(Nc1c(C(=O)N2CCOCC2)oc2ccccc12)c1ccccc1Cl | – | – | – | –
CCCCC(=O)Nc1nc(C)c(-c2csc(Nc3cc(OC)ccc3OC)n2)s1 | – | – | ? | 1µM
SMILES | Cycloheximide cs | Shiga toxin inh | Pf growth 96h | Pf growth 48h
CCOc1ccc(N(CC)C(=O)CCS(=O)(=O)c2cccc3nonc23)cc1 | – | – | – | –
Cc1cc(=O)oc2cc(OCC(=O)Nc3ccccc3C(N)=O)c(Cl)cc12 | – | – | – | –
CC(=O)COc1ccc2cc(-c3ccccc3)c(=O)oc2c1 | 42 | 73 | – | –
Cc1cccc(C)c1NC(=O)[C@H](C)N | · | · | – | –
Cc1cc(C(=O)COC(=O)c2ccc(N)c([N+](=O)[O-])c2)c(C)n1-c1ccc2c(c1)OCO2 | – | – | 4.7µM | 13µM
CCN(Cc1nc2ccccc2c(=O)[nH]1)C(=O)COc1ccccc1Cc1ccccc1 | · | · | 8.28µM | ?
C=CCn1c(O)c(N=NC(=O)OCC)c2ccccc21 | – | – | – | –
CCOC(=O)c1sc2c(c1C)c(=O)n(Cc1ccccc1)c(=O)n2CCN(C)C | – | – | 2.1µM | ?
COC(=O)c1sc(NC(=O)c2ccoc2C)nc1C | 26 | 16 | –[5.75 µM] | –
CN(C)CCN1C(=O)C(O)=C(C(=O)c2cc3ccccc3o2)C1c1ccccn1 (configuration not stated) | – | – | – | –
CC(O)c1nc2ccccc2n1Cc1ccccc1 (configuration not stated) | – | – | ? | –
O=C(Cn1cc(S(=O)(=O)Cc2ccc([N+](=O)[O-])cc2)c2ccccc21)N1CCOCC1 | – | – | ? | –
Cc1ccc(S(=O)(=O)Cn2nnnc2CN(Cc2ccco2)Cc2cccs2)cc1 | – | – | – | 10µM
COc1ccc(NC(=O)c2ccc(Oc3ncccn3)cc2)cc1 | 22 | 57 | – | –
O=C(CCCOc1ccccc1)Nc1nccs1 | – | – | ? | ?
COc1ccccc1CNC(=O)c1ccc2c(=O)n(CCCN3CCCC3=O)c(=S)[nH]c2c1 | – | – | 14.7µM | ?
O=C(COC(=O)c1ccccc1O)Nc1cc([N+](=O)[O-])ccc1Cl | – | – | – | –
O=C1NC2(C=Cc3c(ccc4ccccc34)O2)Oc2ccccc21 (configuration not stated) | 31 | 84 | – | –
Cc1ccc(-c2csc(N3CCN(S(=O)(=O)c4ccc5c(c4)NC(=O)CO5)CC3)n2)cc1 | – | – | ? | ?
O=C(COc1ccc(Cl)cc1)Nc1cccc(-c2ccc(N3CCOCC3)nn2)c1 | · | · | – | –
CC(Cc1nnc(SCC(=O)O)n1N)c1ccccc1 (configuration not stated) | – | – | – | –
O=C(NCCCn1cccn1)c1cc(COc2ccc(F)cc2Cl)on1 | 19 | 22 | – | –
CCOC(=O)c1nc(NCc2cccnc2)c2ccccc2n1 | – | – | · | –
Cc1ccc(Cl)cc1N1CCN(C(=O)C(C)n2ncn3cccc3c2=O)CC1 (configuration not stated) | – | – | – | –
CCOc1ccc(NC(=O)N2CCC(c3ccc(C)cc3)C2)cc1 (configuration not stated) | 18.0 | – | – | –
SMILES | Cycloheximide cs | Shiga toxin inh | Pf growth 96h | Pf growth 48h
CC1(C)Cc2nc3sc4c(=O)n(CC(=O)NCc5ccco5)cnc4c3cc2CO1 | 26 | 69 | – | –
COCCCn1nnnc1SCC(=O)N1CCCC1 | – | – | – | –
COc1ccc(N2CCN(C(c3ccccc3OC)c3nnnn3C3CCCC3)CC2)cc1 (configuration not stated) | – | – | · | 14.7µM
CN(C(=O)c1ccncc1)c1nnc(-c2cccnc2)s1 | – | – | ? | –
Cc1ccc(S(=O)(=O)N2CCN(C(=O)c3ccco3)CC2)c(C)c1 | – | – | 10.4µM | –
Cc1ccc(O)c(N=Cc2ccc(C)s2)c1 | 37 | 52 | – | –
Cc1ccc(NC(=O)CN(C)C(=O)c2cc(-c3ccco3)nc3ccccc23)cc1 | · | · | ? | 10µM

High-throughput results from PubChem.
